Bioassay records (PubChem)
HP1b binding inh: inhibitors of HP1-beta chromodomain binding to methylated histone tails; AID 540317; 0.56% of 390,000 active; P83916; AlphaScreen HP1-beta / biotin-H3K9me3 peptide binding; Potency, µM (doses to about 114 µM), for the others: top-dose activity change, negative = inhibition, usual class: inhibitors; note: nearly all actives have a fitted effect of over 70% in size
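HP1-beta protein (50 nM final) preincubated 30 min at room temperature with biotinylated H3(1-18)K9me3 peptide (50 nM) in PBS pH 7.4, 0.01% Tween-20, then compound added for 30 min. AlphaScreen streptavidin donor/nickel chelate acceptor beads (10 ug/mL final), 30 min dark, luminescence read.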
PLK1 PBD inh: blocks phosphopeptide binding to human PLK1 polo-box domain | P53350 | Potency, µM, without a hit: max response, negative = inhibition, usual class: inhibitors | 2.8% of 360,000 active | Plk1 PBD binding of FITC phosphopeptide, fluorescence polarization | AID 720504; note: series mostly up to about 57 µM; % is set by controls: 0 for no effect and ±100 for the full control effect; nearly all actives have a fitted effect of over 65% in size
Target sequence (P53350 whole entry, looked up, the tested form may be a part): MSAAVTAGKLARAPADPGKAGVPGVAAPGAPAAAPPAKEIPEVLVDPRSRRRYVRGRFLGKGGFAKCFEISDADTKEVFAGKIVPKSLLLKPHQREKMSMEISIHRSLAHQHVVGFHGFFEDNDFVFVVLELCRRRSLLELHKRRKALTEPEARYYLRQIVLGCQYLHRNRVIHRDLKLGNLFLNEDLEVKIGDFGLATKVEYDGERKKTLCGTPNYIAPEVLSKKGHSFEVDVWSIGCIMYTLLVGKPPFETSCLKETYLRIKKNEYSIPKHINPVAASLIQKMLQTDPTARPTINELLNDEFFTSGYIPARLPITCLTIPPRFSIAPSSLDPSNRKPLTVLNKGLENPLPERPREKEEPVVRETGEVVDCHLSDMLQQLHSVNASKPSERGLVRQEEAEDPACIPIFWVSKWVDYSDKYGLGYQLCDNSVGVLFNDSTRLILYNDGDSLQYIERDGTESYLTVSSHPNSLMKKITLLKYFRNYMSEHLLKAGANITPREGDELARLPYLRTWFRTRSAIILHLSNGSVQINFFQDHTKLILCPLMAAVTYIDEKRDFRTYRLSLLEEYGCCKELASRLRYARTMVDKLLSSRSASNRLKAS
G9a block: blocks human histone lysine methyltransferase G9a; Potency, µM (top dose mostly 102 µM), without a hit: at the highest dose activity, negative = inhibition, most hits filed as inhibitors; G9a H3K9 monomethylation, AlphaScreen, 2 h; Q96KQ7; 8.8% of 350,000 active; note: % is set by controls: 0 for no effect and ±100 for the full control effect; nearly all actives have a fitted effect of over 75% in size
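Step 1: enzyme (final 20 nM) with compound, 15 min RT. Step 2: substrate peptide 500 nM and SAM 20 uM, 2 h RT. Step 3: anti-H3K9me1 antibody and AlphaScreen beads, 10 min, then plate read.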
Sfp PPTase inh: Sfp phosphopantetheinyl transferase inhibition | Biochemical Sfp PPTase activity, qHTS | Potency, µM, inactives show largest response in the series, negative = inhibition, usual class: inhibitors | 3.5% of 310,000 active;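 note: the enzyme is Sfp with the accession as filed and its product quenches rhodamine fluorescence; 0% = enzyme reaction without inhibitor and -100% = no enzyme wells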
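Buffer: 50 mM Hepes-Na pH 7.6, 10 mM MgCl2, 0.01% Nonidet P-40, 0.01% BSA. Enzyme 15 nM, pre-exposed to compound 15 min; substrates then added and fluorescence change tracked over 30 min.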
BAZ2B block: blocks human BAZ2B; AlphaScreen BAZ2B-H3K14Ac peptide displacement; 4.4% of 360,000 active; Q9UIF8; Potency, µM (series often up to 114 µM), inactives show at the top dose activity change, negative = inhibition, hits mostly inhibitors; AID 504333; note: % is set by controls: 0 for no effect and ±100 for the full control effect; nearly all actives have a fitted effect of over 60% in size
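AlphaScreen displacement: compounds (up to 110uM) incubated 30 min at room temperature with a preformed 50 nM BAZ2B/50 nM biotinylated H3K14Ac peptide complex in PBS pH 7.4 with Tween-20. Donor and acceptor beads at 10 ug/mL final added, 20 min light-protected before reading.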
JMJD2A Tudor: inhibitors of human JMJD2A Tudor domain; O75164; AlphaScreen JMJD2A-Tudor / H3K4me3 peptide binding; Potency, µM (doses to about 114 µM), inactives show at the highest dose activity change, negative = inhibition, actives largely listed as inhibitors; 4.4% of 390,000 active; AID 504339; note: % is set by controls: 0 for no effect and ±100 for the full control effect; nearly all actives have a fitted effect of over 50% in size
TbPYK confirm: Trypanosoma brucei pyruvate kinase inhibition, cherry-pick confirmation. shares compounds with PLK1 PBD inh. recombinant TbPYK, Kinase-Glo ATP luminescence. Potency, µM (titrated, usually from 76.9 µM), for inactives: at the highest dose activity change, negative = inhibition, actives largely listed as inhibitors. 67% of 890 active; note: % is set by controls: 0 for no effect and ±100 for the full control effect; nearly all actives have a fitted effect of over 70% in size
TbPYK orthogonal: TbPYK inhibition, orthogonal confirmation; 62% of 890 active; Potency, µM (titrated, usually from 76.9 µM), inactives show at the top dose activity change, negative = inhibition, most hits filed as inhibitors; recombinant TbPYK, ADP-Glo luminescence, 60 min; shares compounds with PLK1 PBD inh; AID 720584; note: % is set by controls: 0 for no effect and ±100 for the full control effect; nearly all actives have a fitted effect of over 75% in size
An asterisk follows results filed as active; [ ] = another dose, or the depositor's remark. Sampled rows, rich in hits. Any-hit rate of the full collection: about 12%. Calls come from the whole dose curve; as a rule, active = well fitted curve in the direction sought with a large enough effect; inconclusive = small, poorly fitted or top-dose-only effect, or another doubt; inactive = no such curve, though single readings can be large; an effect the other way counts as inactive or inconclusive. Potency is the fitted concentration of half-maximal effect.

How did Cc1ccc(-n2nnnc2C(Cl)(Cl)c2nnnn2-c2ccc(C)cc2)cc1 do in these assays?
HP1b binding inh: inconclusive; PLK1 PBD inh: 1.06µM*; G9a block: inconclusive; Sfp PPTase inh: 3.16µM*; BAZ2B block: inconclusive; JMJD2A Tudor: -27.6%; TbPYK confirm: 1.58µM*; TbPYK orthogonal: 2.24µM*

Results for CCCCSCc1[nH]c(=O)[nH]c1C(=O)CCCCC(=O)OCC ?
HP1b binding inh: 34.9%; PLK1 PBD inh: -24.9%; G9a block: inconclusive; Sfp PPTase inh: -1.4%; BAZ2B block: inconclusive; JMJD2A Tudor: -14.3%

How did COc1cccc([C@H]2Oc3ccc(OC)cc3/C(=N\OC[C@@H](O)[C@@H]3O[C@@H]4OC(C)(C)O[C@@H]4[C@H]3O)[C@@H]2O)c1 do in these assays?
Sfp PPTase inh: 7.1%

How did O=C1CCCC2=C1C(c1ccc(O)c(O)c1)Nc1ccc3ncccc3c12 (stereo unspecified) do in these assays?
HP1b binding inh: inconclusive; PLK1 PBD inh: inconclusive; G9a block: 1.12µM*; Sfp PPTase inh: inconclusive; BAZ2B block: 50.1µM*; JMJD2A Tudor: 25.1µM*; TbPYK confirm: 0.159µM*; TbPYK orthogonal: 1µM*

How did CC(C)CCn1c(SCc2c(F)cccc2Cl)nc2ccsc2c1=O do in these assays?
HP1b binding inh: 63.5%; G9a block: -0.7%[59 µM]; BAZ2B block: 0.0%; JMJD2A Tudor: 14.7%

How did Cc1ccc(CCNC(=O)C2CCCN(C(=O)c3cc4sccc4n3C)C2)cc1 (stereo unspecified) do in these assays?
HP1b binding inh: -8.4%; PLK1 PBD inh: -9.0%; G9a block: 14.2%[12.7 µM]; Sfp PPTase inh: 11.4%; BAZ2B block: -6.9%; JMJD2A Tudor: -36.0%; TbPYK confirm: 2.51µM*; TbPYK orthogonal: 10µM*

What do the screens show for `O=C(Cc1ccccc1)Nc1ccc(N2CCOCC2)cc1`?
HP1b binding inh: 86.6%; PLK1 PBD inh: -6.1%; G9a block: -1.9%; Sfp PPTase inh: 18.9%; BAZ2B block: -10.7%; JMJD2A Tudor: -9.1%

What do the screens show for `COc1ccc(S(=O)(=O)N2CCN(CC(=O)c3ccc(O)c(O)c3)CC2)cc1`?
HP1b binding inh: 16.2%; PLK1 PBD inh: -10.6%; G9a block: 28.2µM*; Sfp PPTase inh: 44.7µM*; BAZ2B block: -37.8%; JMJD2A Tudor: inconclusive; TbPYK confirm: inconclusive; TbPYK orthogonal: inconclusive

How did CC(NC(=O)C(=O)NCC1CCCO1)c1ccccc1 (stereo unspecified) do in these assays?
HP1b binding inh: 27.6%; PLK1 PBD inh: -4.2%; G9a block: 2.0%; Sfp PPTase inh: 21.7%; BAZ2B block: -15.1%; JMJD2A Tudor: -3.7%[57.1 µM]

How did Cc1[nH]n(-c2ccccc2)c(=O)c1N=O do in these assays?
HP1b binding inh: 22.7%; PLK1 PBD inh: -5.7%; G9a block: -8.3%[12.7 µM]; Sfp PPTase inh: 4.3%; BAZ2B block: -28.1%; JMJD2A Tudor: -12.0%

How did COc1ccc(C(=O)/C=C/C(=O)N(CC(=O)NC2CCCCC2)CC2CCCO2)c(O)c1 (stereo unspecified) do in these assays?
HP1b binding inh: -5.0%; PLK1 PBD inh: 6.7µM*; G9a block: 8.91µM*; Sfp PPTase inh: 3.16µM*; BAZ2B block: -30.4%; JMJD2A Tudor: -19.9%; TbPYK confirm: 7.08µM*; TbPYK orthogonal: 10µM*

How did COc1cccc(OC)c1C(=O)N1CCN(C(=O)c2ccc(-c3ccccc3)cc2)CC1 do in these assays?
HP1b binding inh: 28.1%; PLK1 PBD inh: -11.3%; G9a block: 0.2%; Sfp PPTase inh: 4.7%; BAZ2B block: 1.7%; JMJD2A Tudor: -22.6%
